Out of some 40,000 compounds screened, about 1,400 (3.5%) were called active.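 The calls were made as follows: active = any of four per-well response measures lying three or more SD from its plate-wide compound average, in either direction; inactive = the rest, inconclusive results apart.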 Many of the other results were omitted from the sample, so actives are more common in it than they were.
molecular target: Voltage-dependent calcium channel gamma-2 subunit (Mus musculus) + Glutamate receptor 2 (Rattus norvegicus) (UniProt O88602+P19491); assay: modulators of GluA2-stargazin AMPA receptor complexes, primary screen, cell-based, membrane potential dye (AID 1259245); details: HEK293 GluA2+stargazin, membrane potential dye (FDSS), glutamate EC50, at 30 µM, hits were called plate by plate, in both directions; compound max-min signal: compound-alone response (agonism); glutamate slope, % of max: measured here: glutamate response slope, % max
Sequence (O88602 whole entry, looked up): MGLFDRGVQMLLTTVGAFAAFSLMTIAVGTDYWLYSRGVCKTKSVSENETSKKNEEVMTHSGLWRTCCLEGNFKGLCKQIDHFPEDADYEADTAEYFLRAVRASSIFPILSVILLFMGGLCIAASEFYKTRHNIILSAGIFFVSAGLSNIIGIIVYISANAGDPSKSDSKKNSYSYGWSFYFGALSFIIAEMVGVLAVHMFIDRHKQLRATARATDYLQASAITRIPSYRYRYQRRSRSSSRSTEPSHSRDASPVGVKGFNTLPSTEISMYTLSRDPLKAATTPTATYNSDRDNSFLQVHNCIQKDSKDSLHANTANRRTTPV
Sequence (P19491 whole entry, looked up): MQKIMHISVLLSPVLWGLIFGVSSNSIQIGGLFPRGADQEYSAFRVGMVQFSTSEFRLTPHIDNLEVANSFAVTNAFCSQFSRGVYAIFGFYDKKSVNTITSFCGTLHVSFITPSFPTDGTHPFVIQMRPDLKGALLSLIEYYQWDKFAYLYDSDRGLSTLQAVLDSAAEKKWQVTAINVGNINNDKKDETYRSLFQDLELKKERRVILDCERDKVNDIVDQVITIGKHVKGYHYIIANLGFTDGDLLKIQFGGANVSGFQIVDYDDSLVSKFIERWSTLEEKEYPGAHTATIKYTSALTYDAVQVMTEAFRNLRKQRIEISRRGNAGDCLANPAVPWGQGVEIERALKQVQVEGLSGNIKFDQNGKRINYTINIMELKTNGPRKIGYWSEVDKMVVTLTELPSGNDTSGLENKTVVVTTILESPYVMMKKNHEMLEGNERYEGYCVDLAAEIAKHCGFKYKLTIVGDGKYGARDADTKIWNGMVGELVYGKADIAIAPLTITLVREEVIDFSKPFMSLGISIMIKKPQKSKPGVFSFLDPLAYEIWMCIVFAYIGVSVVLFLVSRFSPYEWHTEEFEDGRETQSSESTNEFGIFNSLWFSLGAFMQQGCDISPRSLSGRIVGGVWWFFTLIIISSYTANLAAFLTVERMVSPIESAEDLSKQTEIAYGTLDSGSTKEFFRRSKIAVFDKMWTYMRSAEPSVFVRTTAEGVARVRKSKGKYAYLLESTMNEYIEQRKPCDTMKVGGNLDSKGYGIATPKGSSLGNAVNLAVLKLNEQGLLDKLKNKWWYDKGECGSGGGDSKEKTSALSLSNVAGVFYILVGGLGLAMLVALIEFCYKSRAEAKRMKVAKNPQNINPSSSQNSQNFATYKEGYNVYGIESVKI

SMILES | compound max-min signal | glutamate response, % of max | glutamate slope, % of max
Cc1cccc(Cn2c(=O)c3c(nc4n(-c5ccccc5O)c(C)c(C)n34)n(C)c2=O)c1 | 0.11 | 3.33% (active) | 16.2%
O=C(CSCc1ccccc1)Nc1ccccc1F | 0.0999 | 23.2% (inactive) | 36.5%
Cc1nc(-c2ccccc2)sc1C(=O)NCCOc1ccc2nnc(-c3ccccc3)n2n1 | 0.0398 | 37.1% (inactive) | 49.7%
Cc1cc(C)c2c(n1)nn1c(-n3ccnc3)cc(C)nc21 | 0.202 | 43.8% (inactive) | 65.7%
Cc1ccc(NC(=O)NCC(O)c2ccc(C(F)(F)F)cc2)cc1 (configuration not stated) | 0.115 | 16.6% (inactive) | 47.8%
COc1cn(CC(=O)Nc2cccc(C)c2C)c(CN2CCOCC2)cc1=O | 0.0306 | 11% (inactive) | 23.6%
CC(C)NC(=O)Nc1ccc(CN2CCN(C)CC2)cc1 | 0.107 | 37% (inactive) | 57.1%
CC(C)c1cc(NCCN2CCOCC2)n2ncc(-c3ccccc3)c2n1 | 0.126 | 34% (inactive) | 54.5%
COCCCn1c(C(=O)Nc2cccnc2)cc2c(=O)n(C)c(=O)n(C)c21 | 0.306 | 24.6% (active) | 44.9%
O=S(=O)(NCC#CCN1CCc2ccccc2C1)c1ccc(Br)cc1 | 0.0488 | 43.9% (inactive) | 66.2%
Cc1cc(C)c(NC(=O)CN2CCN(c3nccn3-c3ccccc3F)CC2)c(C)c1 | 0.0429 | 8.38% (inactive) | 22.6%
O=C(Nc1onc2c1CCCC2)c1nc(-c2cnccn2)no1 | 0.128 | 29.1% (inactive) | 62.8%
COc1ccc(/C=C2\Oc3c(ccc4c3CN(c3ccc(F)cc3)CO4)C2=O)c(OC)c1OC | 0.103 | 23.7% (inactive) | 51.7%
C=CCNC(=O)NC1CCCCC1N1C(=O)CSC1=O (configuration not stated) | 0.12 | 10.5% (inactive) | 45.6%
Cc1cc([N+](=O)[O-])ccc1NC(=O)C(=O)NCc1ccncc1 | 0.158 | 47.7% (inactive) | 65.6%
Cc1c(-c2ccccc2)c(=O)oc2c3c(ccc12)OCN(Cc1cccnc1)C3 | 0.117 | 15.5% (inactive) | 35%
Cc1ccc(NC(=O)Cn2nc(-c3ccco3)c3sc(N4CCOCC4)nc3c2=O)c(C)c1 | 0.131 | 34% (active) | 56.8%
COc1cc([N+](=O)[O-])ccc1NC(=O)c1ccccc1NS(=O)(=O)c1ccccc1 | 0.141 | 22.1% (active) | 34.2%
CCCCCOc1cccc(C(=O)Nc2ccc(S(=O)(=O)Nc3nnc(CC)s3)cc2)c1 | 0.112 | 38.7% (inactive) | 62.1%
CCOc1ccc(-c2ccc(N3CCN(C(=O)c4ccc5nsnc5c4)CC3)nn2)cc1 | 0.0304 | 15.3% (inactive) | 32.9%
CCc1ccc(NC(=O)Cn2c(=O)c3c(N4CCN(C(C)=O)CC4)ccnc3n(C)c2=O)cc1 | 0.159 | 32.2% (active) | 55.8%
COc1ccc(S(=O)(=O)NCC(O)c2cccn2C)c(C)c1 (configuration not stated) | 0.107 | 43.5% (inactive) | 60.7%
O=C(Nc1sc2ccccc2c(=O)c1-c1ccc2c(c1)OCO2)c1ccco1 | 0.14 | 24.9% (inactive) | 55.4%
COc1ccc(-c2ccc(N3CCN(C(=O)c4ccc(=O)[nH]n4)CC3)nn2)cc1 | 0.0223 | 13.3% (inactive) | 24.1%
CC(C)c1cc(=O)n(CC(=O)Nc2ccc(S(=O)(=O)Nc3nccs3)cc2)cn1 | 0.0931 | 41.9% (inactive) | 61.5%

SMILES | compound max-min signal | glutamate response, % of max | glutamate slope, % of max
Cc1cc(C)c2c(n1)nn1c(NCC(C)C)cc(C)nc21 | 0.313 | 35.7% (active) | 52.5%
CCN1CC(c2nc3ccccc3n2Cc2ccc(Cl)cc2)CC1=O (configuration not stated) | 0.0749 | 45% (inactive) | 70.4%
Cc1cc(C)n(CCNC(=O)/C=C/c2cccs2)n1 | 0.131 | 25.6% (inactive) | 56.8%
COc1ccc(C)cc1S(=O)(=O)NCC1CCN(C2CCCC2)CC1 | 0.046 | 35.2% (inactive) | 60.4%
C=CCN1CC(c2nc3ccccc3n2Cc2cccc(Cl)c2)CC1=O (configuration not stated) | 0.132 | 29.6% (active) | 36.6%
COc1ccc(CCNC(=O)Nc2c[nH]c3ccccc23)cc1 | 0.127 | 40.6% (inactive) | 64.1%
Cc1nn(CCNC(=O)c2cccc([N+](=O)[O-])c2)c(C)c1Cl | 0.133 | 50.5% (inactive) | 65.4%
CC(=O)c1ccc(NC(=O)CSc2ccc(NC(=O)c3ccco3)nn2)cc1 | 0.0373 | 24.5% (active) | 47%
O=C(NCCn1ncc2c(N3CCN(c4ccccc4)CC3)ncnc21)c1cccs1 | 0.0478 | 45.6% (inactive) | 68.2%
CCS(=O)(=O)N1CCCc2cc(NS(=O)(=O)c3cc(C)c(OC)c(C)c3)ccc21 | 0.0675 | 32.7% (active) | 46.4%
CN1CCc2c(sc(NC(=O)c3ccc(Br)cc3)c2-c2nc3ccccc3s2)C1 | 0.139 | 53.9% (inactive) | 74%
CN1CCN(c2ccc(-c3cccc(NC(=O)COc4ccc(F)cc4F)c3)nn2)CC1 | 0.0723 | 38.5% (inactive) | 60.1%
COc1ccc(CNC(=O)C(=O)NCC2CCN(Cc3cccs3)CC2)cc1 | 0.0534 | 41.2% (inactive) | 57.3%
O=C(NCC1CCN(Cc2ccsc2)CC1)C(=O)Nc1ccon1 | 0.08 | 38.4% (inactive) | 57.1%
CSc1ccccc1NC(=O)C(=O)NCC(O)(c1ccco1)C1CC1 (configuration not stated) | 0.142 | 47.7% (inactive) | 61%
COc1cccc(-c2noc(C3CCN(S(=O)(=O)c4ccc(C)cc4)CC3)n2)c1OC | 0.0999 | 28.5% (inactive) | 52.6%
Cc1ccc(CN2C(=O)NC3(CCN(C(=O)c4ccccc4F)CC3)C2=O)cc1 | 0.0483 | 11.7% (inactive) | 23.5%
Cc1ccccc1CN1C(=O)C2(c3ccccc31)N(c1ccc(F)c(F)c1)C(=O)CS2(=O)=O (configuration not stated) | 0.109 | 63.6% (inactive) | 74.8%
Cn1nc(NC(=O)c2ccc3c(c2)OCO3)c2c1NC(=O)CC2c1cccs1 (configuration not stated) | 0.101 | 34.8% (inactive) | 53.9%
COCC(=O)Nn1cnc2c(cnn2C(C)(C)C)c1=O | 0.121 | -2.09% (active) | 5.77%
Cc1ccc([N+](=O)[O-])cc1NC(=O)C(=O)NCC(c1cccs1)N(C)C (configuration not stated) | 0.155 | 57.6% (inactive) | 83.7%
CN1C(=O)Cc2cc(NC(=O)NC(c3ccccc3)c3ccccc3)ccc21 | 0.121 | 41.8% (inactive) | 60.5%
CC(NC(=O)C12CC3CC(CC(C3)C1)C2)C(=O)N/N=C/c1ccc([N+](=O)[O-])o1 (configuration not stated) | 0.133 | 27.9% (inactive) | 52.7%
Cc1nc2ccccn2c1C(=O)Nc1ccc2c(c1)CC(=O)N2C | 0.213 | 46.6% (active) | 65.1%
O=C(c1ccc(Cl)c(N2C(=O)CCS2(=O)=O)c1)N1CCc2ccccc2C1 | 0.0843 | 26.4% (inactive) | 47.6%

SMILES | compound max-min signal | glutamate response, % of max | glutamate slope, % of max
CC(C)(C)n1ncc2c(=O)n(NC(=O)Cc3ccc([N+](=O)[O-])cc3)cnc21 | 0.0341 | 22.1% (inactive) | 47.4%
COc1cc2cc(CNc3ccc(C)cc3)c(=O)n(CC(=O)Nc3ccccc3F)c2cc1OC | 0.116 | 25.6% (inactive) | 49.4%
O=c1ccc2cc(S(=O)(=O)Nc3cc(Cl)ccc3O)ccc2o1 | 0.209 | 16.4% (active) | 35.5%
COc1ccc(OC)c2sc(N(CCN3CCOCC3)C(=O)c3cccc(F)c3)nc12 | 0.177 | 47.1% (inactive) | 60.4%
CCOc1ccc2c(=O)c(Oc3ccccc3Br)coc2c1 | 0.0905 | 40.8% (inactive) | 58.4%
Cc1ccc(NC(=O)CSC2=NC(C)(C)N=C2c2ccccc2)c(C)c1 | 0.112 | 41.7% (inactive) | 61.7%
Cc1ccc(N2CCN(C(=O)COc3nccc(C)n3)CC2)nn1 | 0.0842 | 38.9% (inactive) | 61.3%
CCc1ccc(S(=O)(=O)N2CCN(c3ccc(Nc4cccc(C)n4)nn3)CC2)cc1 | 0.366 | 22.6% (active) | 37.7%
Cn1nnc2c(N(CCc3ccccc3)Cc3ccccc3)ncnc21 | 0.0947 | 34% (inactive) | 57.6%
O=C(NNC(=O)c1ccc(=O)n(Cc2ccccc2)c1)c1ccc(F)c(F)c1 | 0.0736 | 29.9% (inactive) | 51.5%
COc1ccc(S(=O)(=O)NCC(c2ccc(C)cc2)N2CCN(C)CC2)cc1OC (configuration not stated) | 0.0672 | 37.4% (inactive) | 55.5%
CCOc1ccc(CC(=O)Nc2nn(C)c3c2C(C)CC(=O)N3)cc1 (configuration not stated) | 0.129 | 42.6% (inactive) | 64.1%
Cc1ccc(-n2ncc3c(=O)n(CC(=O)N4CCOCC4)cnc32)cc1C | 0.0678 | 29.7% (inactive) | 52.9%
COc1ccc(CNC(=O)N2CCC(c3cccs3)CC2)cc1 | 0.14 | 40.4% (inactive) | 59.7%
O=C(NCCCn1ccnc1)C(=O)Nc1c2c(nn1-c1ccc(Cl)cc1)CSC2 | 0.0348 | 37.9% (inactive) | 64.4%
O=C(CSc1cc(N2CCN(c3ccccc3F)CC2)ncn1)c1cccs1 | 0.0768 | 53.6% (inactive) | 73.7%
COc1ccc(S(=O)(=O)NCC(c2ccsc2)N2CCCCCC2)cc1F (configuration not stated) | 0.168 | 17.6% (active) | 30.2%
O=C(NCC1(c2cccs2)CC1)Nc1c(F)cccc1F | 0.107 | 24.4% (inactive) | 44%
COC(=O)N1CCC(CNC(=O)c2ccc(F)cc2)CC1 | 0.0851 | 46.6% (inactive) | 66.5%
COc1ccc(NC(C)=O)cc1NC(=O)CCCn1nc(-c2ccccc2)ccc1=O | 0.08 | 33.8% (inactive) | 52.7%
CCOc1ccc(Nc2cc(C)nc3c4c(C)cc(C)nc4nn23)cc1 | 0.205 | 36.4% (inactive) | 58.7%
COCC(C)(O)CNC(=O)Cc1cccc(C)c1 (configuration not stated) | 0.0936 | 4.21% (active) | 14.9%
COc1ccc(N(Cc2cccc(C)c2)S(=O)(=O)c2ccc3nnc(C)n3c2)cc1 | 0.0921 | 39% (inactive) | 70.3%
O=C(NCc1ccsc1)c1c(F)cccc1F | 0.0794 | 28.8% (inactive) | 48.6%
